# Experimental data from PubChem BioAssay AID1347417 (National Center for Advancing Translational Sciences (NCATS), 2020).
# About 5,300 (4.4%) of roughly 120,000 compounds were called active. About 22% were inconclusive and are not listed. The sample holds actives, similar compounds and a random draw of the others, so the mix is not that of the screen. Unmarked numbers belong to inactive results. Calls come from the whole dose curve; as a rule, active = well fitted inhibition curve with a large enough effect; inconclusive = small, poorly fitted or top-dose-only effect; inactive = no such curve, though single readings can be large or run the other way.
# Experiment: qHTS Primary assay for Inhibitors of Plasmodium falciparum Dd2 growth in vitro; note: nearly all actives have a fitted effect of over 65% in size;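 for activity, negative = inhibition: plate controls were DMSO vehicle for no effect and reference drug for full effect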
# Conditions: P. falciparum Dd2 growth, SYBR Green, 72 h; series mostly up to 28.9 µM; activity, negative = inhibition: at the top concentration
# Summary of the method: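 Infected erythrocytes (Dd2, 0.3% parasitemia, 2.5% hematocrit final) are added to compound in RPMI-1640/Albumax II medium, grown 72 h at 37C in low oxygen, then lysed with saponin/Triton-X containing SYBR Green and read by fluorescence.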
# Potency is the fitted concentration of half-maximal effect.
SMILES,"activity, negative = inhibition",outcome,Potency
COc1ccc(-c2cc(-c3cnc4[nH]ccc4c3)cn3cncc23)cn1,,,4.47 µM (active)
COc1ccc(-c2nc(CN3CCC(C(=O)NCc4ccccc4)CC3)c(C)o2)cc1OC,-4.44%,,
Cc1nc2c(c(-c3ccc(O)cc3)n1)CN(C(=O)c1ccccc1C)CCC2,-25%,,
O=C(CCC1CCCN(S(=O)(=O)c2ccc(F)cc2)C1)NC1CCS(=O)(=O)C1 (configuration not stated),,inactive,
NC(=O)c1ccc(NC(=O)C2CC(=O)N(c3n[nH]c4cccc(F)c34)C2)cc1 (configuration not stated),10.2%,,
O=C(c1ccccc1)N1CCC2(CC1)C(=O)NCN2C(=O)CCCN1CCCC1,-16.4%,,
CNC(=O)[C@@H]1C[C@H](n2cc(CN(C)C(=O)c3cccc(F)c3F)nn2)CN1,18.4%,,
O=C(Cc1ccc(OC(F)(F)F)cc1)N1CC2CC(C1)[C@H]1CCCC(=O)N1C2 (some centres not stated),-23.3%,,
CCN(CC)CCNC(=O)CN1N=C(c2ccc(OC)cc2)CCC1=O,,inactive,
O=C(c1ccccc1)N1Cc2ccccc2CC2(CCCN2CC2CCNC2)C1 (configuration not stated),-21.9%,,
O=C(N1CCCC1)N1CCCC(c2nnc3n2CCNC3)C1 (configuration not stated),10.1%,,
COC[C@H]1CCCN1C(=O)C(C)[C@@H]1CC[C@@]2(C)CC[C@H](NC(C)=O)[C@@H](C)[C@@H]2[C@H]1O (some centres not stated),,inactive [at 44.1 µM],
CS(=O)(=O)N(C1CCOCC1)C1CCN(C(=O)CC2CCCC2)CC1,36.5%,,
Cc1cnn(CCC(=O)N2CC(F)(F)C[C@H]2c2nnc(C)o2)c1,32.9%,,
O=C(c1cccc(-n2cnnc2)c1)N(Cc1ccsc1)CC1CCCO1 (configuration not stated),-11.7%,,
COC(=O)c1cc2occc2n1Cc1nc(-c2ccccc2C)oc1C,10.3%,,
Cc1ccc2oc3c(c(=O)c2c1)C(c1ccc([N+](=O)[O-])cc1)N(CCCN1CCOCC1)C3=O (configuration not stated),,,10 µM (active)
Cc1nc2ncccn2c1C(=O)N[C@@H]1CCOC[C@H]1Oc1ccccn1,-3.97%,,
Cc1ccc2c(C(=O)O)cc(NC(=O)C(C)C)cc2n1,24%,,

SMILES,"activity, negative = inhibition",outcome,Potency
Cc1cccc(C)c1-n1ncc(C(=O)NCCCN2CCCCC2)c1C1CCN(C(=O)OC(C)(C)C)CC1,,,8.91 µM (active)
CCOc1ccc(NC(=O)CN2CCN(CC(=O)Nc3ccc(OC)cc3)CC2)cc1,-24.3%,,
Cc1noc(C)c1-c1cc(-c2ccccc2Oc2ccccc2)cn2cncc12,,,5.62 µM (active)
Oc1ccccc1CN1CCOC[C@H]1c1ncc(-c2ccc(C(F)(F)F)cc2)[nH]1,,,1.26 µM (active)
COc1ccc(-c2nc(C3CC3)nc3c2CCN(C(=O)c2ccc(C(F)(F)F)cc2)CC3)cc1,,,5.01 µM (active)
COc1ccc(C2CC(=O)N(Cc3ccccc3C)c3c2c(C)nn3-c2nc(C)cc(C)n2)c(OC)c1 (configuration not stated),,,10 µM (active)
Cc1ccc2c(c1)N1C(=O)OC[C@@H]1CCN(C(=O)c1ccnc(Cl)c1)C2,14% [at 44.1 µM],,
O=C(c1ccccc1F)N1CCCC2(C1)C(=NC1CCCCC1)NC(=O)N2c1cc(F)cc(F)c1 (configuration not stated),,inactive,
Cc1nc(N2CCOCC2)c2c(C(=O)NCc3cccc(Cl)c3)c(C)oc2n1,29.7%,,
O=C(NC1CC(=O)N(CCc2cccc(Cl)c2)C1)c1ccsc1 (configuration not stated),-3.9%,,
Cc1cc(CNC(=O)C2CCCN(C3CCN(CCc4ccccc4)CC3)C2)on1 (configuration not stated),-24.4%,,
COc1ccc(CCNc2nc(-c3ccc(F)cc3)cc(C(F)(F)F)n2)cc1OC,-11.5%,,
CC(C)CN1CCOC[C@H](Oc2ccc(S(C)(=O)=O)cc2)C1,-22.7% [at 44.1 µM],,
CCOc1ccc(-c2cc(C)n3nc(C(=O)Nc4ccc(C)c(C)c4)cc3n2)cc1,-17.2%,,
CC(=O)c1cc(CN2CCn3nc(C(O)c4ccnn4C)cc3C2)cs1 (configuration not stated),14.7%,,
O=C(NC1CCCC1)N1CCC(Oc2ccc(-c3noc(C4CC4)n3)cc2)C1 (configuration not stated),5.78% [at 5.79 µM],,
O=C(O)CN1CC2(CCC1=O)CCN(C(=O)C1CNC(=O)C1)CC2 (configuration not stated),-11.9%,,
N#Cc1ccc(C(=O)N[C@@H](Cc2ccccc2)C(=O)N2CCCOCCNC(=O)CC2)cc1,-20.6%,,
